Measured values taken from PubChem BioAssay (NCI).
This is part of a sample that, as a whole, favours compounds with a hit. Of some 83,000 tested, about 20% had one in any assay.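 A percent growth of 40 corresponds to 60% growth inhibition; 0 means no net growth; -100 means all cells died. Active threshold: below 10.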 A number with no mark means an inactive call. Active and inactive are the calls of the source.

Tests used:
Experiment in all cases: NCI-60 one-dose screen, 48 h (100 = growth as untreated, 0 = no growth, -100 = all killed)
Settings in all cases: 10 µM unless noted
[1] = test system: NCI-H23 lung
[2] = test system: NCI-H226 lung
[3] = test system: NCI-H322M lung
[4] = test system: HOP-62 NSCLC
[5] = test system: HOP-92 NSCLC
[6] = test system: NCI-H522 lung
[7] = test system: A549/ATCC NSCLC
[8] = test system: 786-0 renal
[9] = test system: COLO 205 colon
[10] = test system: DU-145 prostate
[11] = test system: K-562 leukemia
[12] = test system: MDA-MB-231 breast
[13] = test system: RXF 393 renal
[14] = test system: SF-268 CNS
[15] = test system: SF-295 CNS
[16] = test system: SF-539 CNS
[17] = test system: UACC-257 melanoma
[18] = test system: M14 melanoma
[19] = test system: MALME-3M melanoma

COC(=O)C1(C)COP(=O)(NC23CC4CC(CC(C4)C2)C3)OC1 (stereo not drawn)
growth [1]: 106%
growth [2]: 108%
growth [3]: 99%
growth [4]: 99%
growth [5]: 83.6%
growth [6]: 89.5%
growth [7]: 99.7%
growth [8]: 102%
growth [9]: 103%
growth [10]: 95.4%
growth [11]: 106%
growth [12]: 119%
growth [13]: 107%
growth [14]: 104%
growth [15]: 104%
growth [16]: 110%
growth [17]: 101%
growth [18]: 104%

CCOC(=O)C1=C(C)NC(SCc2nnc(-c3ccc(Cl)cc3)o2)=NC1c1ccc(Cl)cc1 (stereo not drawn)
growth [1]: 78.8%
growth [2]: 69.9%
growth [3]: 82.3%
growth [4]: 92.8%
growth [5]: 64.1%
growth [6]: 68.9%
growth [7]: 69%
growth [8]: 83.4%
growth [9]: 79.6%
growth [10]: 87.2%
growth [11]: 55.8%
growth [19]: 81.7%
growth [12]: 62.7%
growth [13]: 67.7%
growth [14]: 86%
growth [15]: 74.1%
growth [16]: 87.7%
growth [17]: 86.9%
growth [18]: 69.3%

Nc1nonc1-c1nc2ccccc2n1Cc1ccc(F)cc1
growth [1]: 70.6%
growth [2]: 69.3%
growth [3]: 69.8%
growth [4]: 56.7%
growth [5]: 65%
growth [6]: 4.81% (active)
growth [7]: 39.1%
growth [8]: 76.4%
growth [9]: 42.8%
growth [10]: 80.7%
growth [11]: 10.6%
growth [19]: 46.2%
growth [12]: 60%
growth [13]: 37.8%
growth [14]: 66.3%
growth [15]: 68.5%
growth [16]: 49.9%
growth [17]: 75.4%
growth [18]: 28.2%

CCN(CC)Cc1cc(Nc2ccnc3cc(Cl)ccc23)cc(-c2ccc(Cl)cc2)c1O
growth [1]: 24%
growth [2]: 17.6%
growth [3]: 5.72% (active)
growth [4]: -46.1% (active)
growth [5]: -8.91% (active)
growth [6]: 35.3%
growth [7]: 20.7%
growth [8]: 55%
growth [9]: 55.8%
growth [10]: 26.1%
growth [11]: 18.8%
growth [19]: 10% (active)
growth [12]: 48.7%
growth [13]: 46.4%
growth [14]: 8.65% (active)
growth [16]: -25.6% (active)
growth [17]: 10.5%
growth [18]: 10.2%

CCN(CC)c1ccc2nc3c4ccccc4c(=O)cc-3n(-c3ccccc3)c2c1
growth [1]: -3.45% (active)
growth [2]: 5.4% (active)
growth [3]: -23.5% (active)
growth [4]: 9.84% (active)
growth [5]: -7.83% (active)
growth [6]: -8.95% (active)
growth [7]: 11.6%
growth [8]: 4.36% (active)
growth [9]: -55.1% (active)
growth [11]: 6.09% (active)
growth [19]: -32.3% (active)
growth [12]: -24.1% (active)
growth [13]: 6.05% (active)
growth [14]: 15.5%
growth [15]: -36.7% (active)
growth [16]: -30% (active)
growth [17]: -15.8% (active)
growth [18]: -56.8% (active)

COc1ccc(C2CC(c3cccc(Nc4ccnc5cc(Cl)ccc45)c3)=NN2c2ccccc2)cc1 (stereo not drawn)
growth [1]: 80%
growth [2]: 89%
growth [3]: 75%
growth [4]: 60%
growth [5]: 57.8%
growth [6]: 54.4%
growth [7]: 52.1%
growth [8]: 91.8%
growth [10]: 82.8%
growth [11]: 20.7%
growth [19]: 58.7%
growth [12]: 74.2%
growth [13]: 99%
growth [14]: 71.2%
growth [15]: 23%
growth [16]: 65.4%
growth [17]: 59.7%
growth [18]: 27%

NC(N)=N/N=C\c1cccc(OCc2ccccc2)c1
growth [1]: 79.5%
growth [2]: 86.2%
growth [3]: 91.7%
growth [4]: 79.6%
growth [5]: 40.9%
growth [6]: 61.8%
growth [7]: 87.9%
growth [8]: 79.6%
growth [9]: -70.9% (active)
growth [10]: 101%
growth [11]: 27.1%
growth [19]: 85.8%
growth [12]: 76%
growth [13]: 62.1%
growth [15]: 85.1%
growth [16]: 77.5%
growth [17]: 70.8%
growth [18]: 59.7%

COc1ccc(/C(=C\c2ccc3c(c2)OCO3)C(=O)Nc2nc3ccc(F)cc3s2)cc1OC
growth [1]: 93.2%
growth [2]: 87.1%
growth [3]: 87.3%
growth [4]: 92.8%
growth [5]: 93.6%
growth [6]: 94.2%
growth [7]: 99.7%
growth [8]: 92.1%
growth [9]: 106%
growth [10]: 98.2%
growth [11]: 101%
growth [12]: 109%
growth [13]: 111%
growth [14]: 98.5%
growth [16]: 96.3%
growth [17]: 112%
growth [18]: 94.3%

c1ccc2c(c1)cnc1ccccc12
growth [1]: 102%
growth [2]: 111%
growth [3]: 103%
growth [4]: 102%
growth [5]: 99.5%
growth [6]: 81.6%
growth [7]: 93.7%
growth [8]: 92.6%
growth [9]: 129%
growth [10]: 111%
growth [11]: 97.2%
growth [19]: 127%
growth [12]: 108%
growth [13]: 88.5%
growth [14]: 97.4%
growth [15]: 113%
growth [16]: 101%
growth [17]: 103%
growth [18]: 99.6%

C=CCn1c(C)nc2cc(Nc3nc(N4CCCC4)nc4nc[nH]c34)ccc21
growth [1]: 52.4%
growth [2]: 58.9%
growth [3]: 50.9%
growth [4]: 50.6%
growth [5]: -39.5% (active)
growth [6]: 56.3%
growth [7]: 46.3%
growth [8]: -76.1% (active)
growth [9]: 73.4%
growth [10]: 48.2%
growth [11]: -9.1% (active)
growth [19]: -29.3% (active)
growth [12]: -25% (active)
growth [13]: 54.4%
growth [14]: 29.3%
growth [15]: 31.2%
growth [16]: -18.7% (active)
growth [17]: 60.9%
growth [18]: 28.8%

CCc1ccc(Nc2cc(C)c3ccc(O)cc3n2)cc1
growth [1]: 90.4%
growth [2]: 76.7%
growth [3]: 82.9%
growth [4]: 88%
growth [5]: 74.4%
growth [6]: 92.2%
growth [7]: 85%
growth [8]: 68.1%
growth [9]: -81.3% (active)
growth [10]: 94.8%
growth [11]: 20.3%
growth [19]: 17.5%
growth [12]: 31.1%
growth [13]: 52.6%
growth [14]: 68.1%
growth [16]: 89.1%
growth [17]: 39.4%
growth [18]: 45.4%

COc1ccc2[nH]cc(C(c3ccc(Cl)cc3)N3CCCC3)c2c1 (stereo not drawn)
growth [1]: 93.2%
growth [2]: 98.2%
growth [3]: 94.3%
growth [4]: 97.6%
growth [5]: 79.2%
growth [6]: 82.1%
growth [7]: 98.8%
growth [8]: 102%
growth [9]: 114%
growth [10]: 101%
growth [11]: 90.2%
growth [19]: 72.8%
growth [12]: 94.6%
growth [13]: 82.9%
growth [14]: 92.5%
growth [15]: 94%
growth [16]: 98.2%
growth [17]: 91.9%
growth [18]: 95%

CCCc1n(Cc2ccc3ccccc3c2)c2ccccc2[n+]1Cc1ccc2ccccc2c1
growth [1]: -12.9% (active)
growth [2]: -4.44% (active)
growth [3]: 4.72% (active)
growth [4]: -55.4% (active)
growth [5]: -48.1% (active)
growth [6]: -60.2% (active)
growth [7]: -19.4% (active)
growth [8]: -85.2% (active)
growth [9]: -77% (active)
growth [10]: 2.32% (active)
growth [11]: -70.8% (active)
growth [19]: -63% (active)
growth [12]: -71.7% (active)
growth [13]: -79.3% (active)
growth [14]: -49.7% (active)
growth [15]: -59.8% (active)
growth [16]: -34.5% (active)
growth [17]: -49.9% (active)
growth [18]: -72% (active)

CCOC(CN1CCN(CC(C)C(=O)c2ccccc2)CC1)c1ccccc1 (stereo not drawn)
growth [1]: 112%
growth [2]: 91.2%
growth [3]: 95.5%
growth [4]: 104%
growth [5]: 97.5%
growth [6]: 73.9%
growth [7]: 96.5%
growth [8]: 106%
growth [10]: 112%
growth [11]: 115%
growth [19]: 105%
growth [12]: 95.5%
growth [13]: 99.5%
growth [14]: 113%
growth [15]: 92.6%
growth [16]: 111%
growth [17]: 93.2%
growth [18]: 114%

CC(C)c1ccc(Cn2ccc3c4c(N)nc(NC5CC5)nc4ccc32)cc1
growth [1]: -71.3% (active)
growth [2]: -73.3% (active)
growth [3]: -93.2% (active)
growth [4]: -74.8% (active)
growth [5]: -88.2% (active)
growth [6]: -81.8% (active)
growth [7]: -80.9% (active)
growth [8]: -91.6% (active)
growth [9]: -78% (active)
growth [10]: -89.5% (active)
growth [11]: -69.7% (active)
growth [19]: -91.6% (active)
growth [12]: -89.6% (active)
growth [13]: -90.9% (active)
growth [14]: -77.6% (active)
growth [15]: -82.8% (active)
growth [16]: -91.5% (active)
growth [17]: -77.8% (active)
growth [18]: -86.2% (active)

O=Cc1ccc2nc(C(Cl)(Cl)Cl)ccc2c1
growth [1]: 92.4%
growth [2]: 97%
growth [3]: 91.9%
growth [4]: 104%
growth [5]: 91.8%
growth [6]: 94.4%
growth [7]: 108%
growth [8]: 99%
growth [9]: 115%
growth [10]: 102%
growth [11]: 121%
growth [19]: 91.4%
growth [12]: 108%
growth [13]: 94.7%
growth [14]: 107%
growth [15]: 97.2%
growth [16]: 98.8%
growth [17]: 103%
growth [18]: 81.6%

COc1c(B(O)O)cccc1-c1nc2c(F)cc3n[nH]c(C)c3c2c2c1CCCC2
growth [1]: 17.5%
growth [2]: -0.685% (active)
growth [3]: 27.6%
growth [4]: 22%
growth [5]: 24.7%
growth [6]: 9.41% (active)
growth [7]: 9.82% (active)
growth [8]: 19.8%
growth [9]: 15.6%
growth [10]: 15%
growth [11]: 17.8%
growth [19]: 55.9%
growth [12]: 25.5%
growth [13]: -19.3% (active)
growth [14]: 17.5%
growth [16]: 4.1% (active)
growth [17]: 18.8%
growth [18]: 41.1%
